The values that follow come from PubChem BioAssay (EPA / NIEHS).

Assay [1] can be described thus: ATG_M_61_CIS: Attagene CIS-FACTORIAL HepG2 Assay for M61 Transcription Factor (Internal Marker) (AID 2282937). The note with it: HepG2 Attagene CIS-FACTORIAL M61 internal marker reporter; actives raise or lower the signal. Put shortly: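 Readout is reporter mRNA by RT-PCR, fluorescent primer extension and capillary electrophoresis, with gain or loss fitted relative to DMSO. Transfected HepG2 cells carrying endogenous-TF-driven cis reporters were exposed to chemicals for 24 hours.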

The nature of assay [2]: ATG_EGR_CIS: Attagene CIS-FACTORIAL HepG2 Assay for human Early Growth Response 1 (EGR1) (AID 2282938). The note with it: HepG2 Attagene CIS-FACTORIAL EGR reporter mRNA; actives raise or lower the signal. Put shortly:
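After 24 h compound exposure, RNA from reporter-transfected HepG2 cells was reverse-transcribed, PCR-amplified, fluorescently labelled and resolved by capillary electrophoresis. EGR1 reporter transcript changes, up or down, were fitted against DMSO, reflecting endogenous transcription-factor activity.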

Assay [3] in a line: ATG_M_19_CIS: Attagene CIS-FACTORIAL HepG2 Assay for M19 Transcription Factor (Internal Marker) (AID 2282939). The note with it: HepG2 Attagene CIS-FACTORIAL M19 internal marker reporter; actives raise or lower the signal. Put shortly: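 Chemical-treated HepG2 (24 h) with MRTU constructs; reporter transcripts detected by fluorescent RT-PCR fragment analysis on capillary electrophoresis. Internal background marker, DMSO as baseline.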

A short description of assay [4]: ATG_ERE_CIS: Attagene CIS-FACTORIAL HepG2 Assay for Estrogen Response Element (ERE) (AID 2282940). The conditions noted are these: HepG2 ERE cis-reporter, Attagene RNA transcript; actives raise or lower the signal. Put shortly: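 Human liver cells (HepG2) bearing transiently transfected, promoter-regulated reporter units were exposed 24 h. Reporter mRNA induction was detected by capillary electrophoresis of labelled RT-PCR products and fitted bidirectionally to DMSO.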

Assay [5] is described as follows: ATG_Ets_CIS: Attagene CIS-FACTORIAL HepG2 Assay for human Erythroblast Transformation Specific (ETS) (AID 2282941). The conditions noted are these: HepG2 ETS cis-reporter transcription, actives raise or lower the signal. The gist of the method:
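Endogenous transcription factor activity read as reporter mRNA via RT-PCR and capillary electrophoresis, with gain or loss fitted bidirectionally against DMSO. Human HepG2 liver cells, transiently transfected CIS reporter constructs, 24 h exposure.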

A short description of assay [6]: ATG_GATA_CIS: Attagene CIS-FACTORIAL HepG2 Assay for human GATA Binding Protein (AID 2282944). The note with it: HepG2 GATA cis-element reporter, Attagene multiplex mRNA; actives raise or lower the signal. The gist of the method: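 Transfected cis-reporter HepG2 cells were treated with chemicals for 24 hours. Total RNA was then converted to cDNA, amplified with reporter-specific primers and analysed by fluorescent capillary electrophoresis, using DMSO-treated wells as baseline.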

A short description of assay [7]: ATG_GLI_CIS: Attagene CIS-FACTORIAL HepG2 Assay for human Zinc Finger Protein GLI1 (AID 2282945). The note with it: HepG2, Attagene cis-factorial reporter mRNA, GLI element; actives raise or lower the signal. The gist of the method: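 Transiently transfected HepG2 cells report endogenous transcription factor activity via cis-element-driven reporter units. After 24 h compound exposure, reporter mRNA was measured by RT-PCR with capillary electrophoresis; bidirectional fitting against DMSO baseline.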

For assay [8], the target named is Bile acid receptor (Homo sapiens) (UniProt Q96RI1). As to the kind of experiment: ATG_IR1_CIS: Attagene CIS-FACTORIAL HepG2 Assay for human Nuclear Receptor Subfamily 1 Group H Member 4 (NR1H4), IR1 submotif (AID 2282946). The conditions noted are these: IR1 reporter transcription, actives raise or lower the signal. Put shortly:
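Fluorescence of capillary-separated, HpaI-digested RT-PCR reporter products gave IR1-element mRNA induction in HepG2 cells 24 h after dosing. Endogenous transcription factors drove the cis-regulated reporters; activity was fitted bidirectionally against DMSO.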

Assay [9] in a line: ATG_GRE_CIS: Attagene CIS-FACTORIAL HepG2 Assay for human Glucocorticoid Response Elements (GRE) (AID 2282947). The conditions noted are these: HepG2 GRE cis-reporter, Attagene multiplex mRNA; actives raise or lower the signal. The gist of the method: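 Read-out: fluorescent reporter-transcript fragments separated by capillary electrophoresis after RT-PCR. Transiently transfected HepG2 cells carrying cis-element-driven reporter units were dosed for 24 h; gain or loss of signal fitted against DMSO control.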

Assay [10] can be described thus: ATG_ISRE_CIS: Attagene CIS-FACTORIAL HepG2 Assay for human Interferon Regulatory Factor 1 (IRF1) binding to an Interferon-Stimulated Response Element (ISRE) (AID 2282948). The conditions noted are these: HepG2 ISRE cis-reporter (Attagene), mRNA transcription readout; actives raise or lower the signal. Put shortly:
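Endogenous transcription factor activity read as reporter transcript abundance via RT-PCR and capillary electrophoresis. HepG2 cells transiently transfected, 24 h chemical exposure. Gain or loss fitted against DMSO baseline.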

Assay [11] in a line: ATG_M_32_CIS: Attagene CIS-FACTORIAL HepG2 Assay for M32 Transcription Factor (Internal Marker) (AID 2282949).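 Note: background control marker of the multiplexed CIS panel rather than a real target.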 The conditions noted are these: HepG2 Attagene cis-factorial M32 reporter, mRNA; actives raise or lower the signal. The gist of the method: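 Using DMSO as baseline, bidirectional curve fits were applied to reporter mRNA signals. These came from transiently transfected HepG2 cells exposed for 24 h, with RNA analysed by RT-PCR, FAM primer extension, HpaI digestion and CE.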

The nature of assay [12]: ATG_M_06_CIS: Attagene CIS-FACTORIAL HepG2 Assay for M06 Transcription Factor (Internal Marker) (AID 2282950). The note with it: HepG2 Attagene CIS-FACTORIAL M06 internal marker reporter; actives raise or lower the signal. The gist of the method:
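Cells (HepG2, transiently carrying cis-driven reporter units) receive chemical for 24 h before RNA isolation. Reporter cDNA is PCR-amplified, FAM-labelled by primer extension, HpaI-digested and sized on a capillary analyser.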

Assay [13] deals with Hypoxia-inducible factor 1-alpha (Homo sapiens) (UniProt Q16665). Briefly: ATG_HIF1a_CIS: Attagene CIS-FACTORIAL HepG2 Assay for human Hypoxia Inducible Factor 1 (HIF1A) (AID 2282951). The conditions noted are these: HepG2 Attagene cis-factorial HIF1a reporter transcription; actives raise or lower the signal. The gist of the method: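 Activity is fitted in both directions relative to DMSO. Reporter transcripts are read by RT-PCR, fluorescent primer extension and capillary electrophoresis after 24 h chemical treatment. The cells are HepG2 carrying transiently transfected cis-element-driven reporter units responding to endogenous factors.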
Hypoxia-inducible factor 1-alpha (Homo sapiens), sequence (Q16665 whole entry, looked up): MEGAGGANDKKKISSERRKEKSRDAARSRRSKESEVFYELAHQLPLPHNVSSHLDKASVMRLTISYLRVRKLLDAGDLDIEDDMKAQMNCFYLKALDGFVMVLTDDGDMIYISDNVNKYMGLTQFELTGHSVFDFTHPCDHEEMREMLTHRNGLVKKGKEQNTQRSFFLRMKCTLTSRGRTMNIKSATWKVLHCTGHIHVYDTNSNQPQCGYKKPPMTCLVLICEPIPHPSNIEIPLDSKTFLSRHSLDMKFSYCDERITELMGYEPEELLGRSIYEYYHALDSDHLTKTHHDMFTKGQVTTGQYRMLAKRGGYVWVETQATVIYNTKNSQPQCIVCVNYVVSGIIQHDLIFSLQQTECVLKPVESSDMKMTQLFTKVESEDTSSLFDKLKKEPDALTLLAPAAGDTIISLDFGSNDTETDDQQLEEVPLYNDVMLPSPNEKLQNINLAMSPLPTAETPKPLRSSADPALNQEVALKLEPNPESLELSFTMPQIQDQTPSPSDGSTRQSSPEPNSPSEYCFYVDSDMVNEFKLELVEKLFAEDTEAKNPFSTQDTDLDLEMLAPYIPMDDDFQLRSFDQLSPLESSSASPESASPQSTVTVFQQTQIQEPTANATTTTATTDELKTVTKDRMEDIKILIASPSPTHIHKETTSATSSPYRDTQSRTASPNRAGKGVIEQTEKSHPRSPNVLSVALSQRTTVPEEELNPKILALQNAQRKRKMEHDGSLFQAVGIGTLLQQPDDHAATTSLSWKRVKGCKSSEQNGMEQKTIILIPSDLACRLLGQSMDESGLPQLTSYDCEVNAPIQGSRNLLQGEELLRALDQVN

Assay [14] concerns the target Hepatocyte nuclear factor 6 (Homo sapiens) (UniProt Q9UBC0). As to the kind of experiment: ATG_HNF6_CIS: Attagene CIS-FACTORIAL HepG2 Assay for human Hepatocyte Nuclear Factor 6 (HNF6) (AID 2282952). The conditions noted are these: HepG2 Attagene cis-factorial HNF6 reporter transcription; actives raise or lower the signal. Put shortly: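 First, HepG2 cells were transfected with the multiplexed cis reporter library and dosed with chemical for 24 h. Next, RNA was reverse-transcribed, PCR-amplified and fluorescently labelled. Finally, HpaI-digested fragments were read by capillary electrophoresis.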

In assay [15] the target is Heat shock factor protein 1 (Homo sapiens) (UniProt Q00613). As to the kind of experiment: ATG_HSE_CIS: Attagene CIS-FACTORIAL HepG2 Assay for human Heat Shock Transcription Factor 1 (HSE) (AID 2282953). The note with it: HepG2 HSE cis-reporter, Attagene RNA transcription; actives raise or lower the signal. The gist of the method:
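Liver-derived HepG2 cells carry transiently introduced multiple reporter units governed by cis promoters. Reporter RNA measured 24 h post-dose through reverse transcription, PCR amplification, fluorescent labelling and capillary electrophoresis, normalised to DMSO.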

Assay [16] is described as follows: ATG_MRE_CIS: Attagene CIS-FACTORIAL HepG2 Assay for human Metal Responsive Element (MRE) (AID 2282954). The conditions noted are these: HepG2 MRE cis-reporter transcription, Attagene multiplex; actives raise or lower the signal. The gist of the method:
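RT-PCR/capillary electrophoresis readout of reporter mRNA, 24 h post-dosing, in HepG2 cells transfected with multiplexed cis-regulated reporter constructs. Gain or loss of signal fitted bidirectionally against DMSO baseline.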

The nature of assay [17]: ATG_PBREM_CIS: Attagene CIS-FACTORIAL HepG2 Assay for human Phenobarbital-responsive Enhancer Module (PBREM) (AID 2282955). The conditions noted are these: HepG2 PBREM cis-reporter, Attagene multiplexed transcription; actives raise or lower the signal. Put shortly: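 Endogenous transcription factor activity was read from reporter transcripts in transiently transfected human HepG2 liver cells after 24 h dosing. RT-PCR products were fluorescently labelled, HpaI-cut and sized by capillary electrophoresis; activity fitted bidirectionally against DMSO baseline.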

The target in assay [18] is Paired box protein Pax-6 (Homo sapiens) (UniProt P26367). Briefly: ATG_Pax6_CIS: Attagene CIS-FACTORIAL HepG2 Assay for human Paired Box 6 (PAX6) (AID 2282956). The note with it: HepG2 CIS-FACTORIAL PAX6 reporter transcription, RNA readout; actives raise or lower the signal. The gist of the method: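 Read-out is reporter transcript level, measured by RT-PCR with fluorescent primer extension and capillary electrophoresis after 24 h dosing of transfected HepG2 cells. Activity in either direction fitted relative to DMSO control.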
Paired box protein Pax-6 (Homo sapiens), sequence (P26367 whole entry, looked up): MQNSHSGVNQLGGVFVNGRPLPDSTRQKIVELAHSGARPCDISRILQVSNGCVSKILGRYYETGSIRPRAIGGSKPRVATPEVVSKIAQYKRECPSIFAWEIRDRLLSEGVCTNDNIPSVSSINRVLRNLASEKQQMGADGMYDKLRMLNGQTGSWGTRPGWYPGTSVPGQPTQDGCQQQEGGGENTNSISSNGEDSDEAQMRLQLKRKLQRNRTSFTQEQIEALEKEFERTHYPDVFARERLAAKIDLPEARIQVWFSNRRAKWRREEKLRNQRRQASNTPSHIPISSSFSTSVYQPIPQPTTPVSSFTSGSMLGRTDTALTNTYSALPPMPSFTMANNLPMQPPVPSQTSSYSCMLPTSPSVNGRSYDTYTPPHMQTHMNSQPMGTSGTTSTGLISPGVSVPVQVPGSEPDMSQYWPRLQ

The target in assay [19] is Hepatocyte nuclear factor 3-beta (Homo sapiens) (UniProt Q9Y261). As to the kind of experiment: ATG_FoxA2_CIS: Attagene CIS-FACTORIAL HepG2 Assay for human Forkhead box A2 (FOXA2) (AID 2282942). The note with it: HepG2 cis-reporter transcription factor activity, 24 h; actives raise or lower the signal. The gist of the method:
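Endogenous transcription factor activity is captured via cis-element-driven reporter transcripts in transfected HepG2. Total RNA taken at 24 h post-dosing; labelled RT-PCR products resolved by capillary electrophoresis. Gain or loss fitted versus DMSO.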

Assay [20] can be described thus: ATG_FoxO_CIS: Attagene CIS-FACTORIAL HepG2 Assay for human Forkhead box O (FoxO) (AID 2282943). The conditions noted are these: HepG2 Attagene cis-reporter, FoxO element, mRNA; actives raise or lower the signal. The gist of the method: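 HepG2 cells transiently transfected with cis-element-driven reporter units report endogenous FoxO activity. After 24 h chemical exposure, reporter mRNA quantified by RT-PCR, fluorescent labeling, HpaI digestion and capillary electrophoresis; bidirectional fit versus DMSO.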

Active and inactive are the calls of the source. Rule for the calls: active = hit-call score of the fitted dose curve at least 0.9, where 1 is the maximum; inactive = score below 0.9.

Hepatocyte nuclear factor 6 (Homo sapiens), sequence (Q9UBC0 whole entry, looked up, the tested form may be a part): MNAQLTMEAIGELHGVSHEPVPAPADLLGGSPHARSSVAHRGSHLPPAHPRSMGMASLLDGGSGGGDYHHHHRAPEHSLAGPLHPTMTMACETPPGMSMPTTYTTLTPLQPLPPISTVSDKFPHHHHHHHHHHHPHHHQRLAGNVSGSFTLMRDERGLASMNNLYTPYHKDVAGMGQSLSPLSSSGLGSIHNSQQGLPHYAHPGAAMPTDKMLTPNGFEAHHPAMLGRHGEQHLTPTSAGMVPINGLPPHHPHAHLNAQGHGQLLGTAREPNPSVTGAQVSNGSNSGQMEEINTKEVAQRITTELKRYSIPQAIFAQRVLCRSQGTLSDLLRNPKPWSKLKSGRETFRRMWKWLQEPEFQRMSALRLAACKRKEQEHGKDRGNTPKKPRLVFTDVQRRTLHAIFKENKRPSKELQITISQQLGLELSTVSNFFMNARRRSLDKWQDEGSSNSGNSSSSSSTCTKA
Heat shock factor protein 1 (Homo sapiens), sequence (Q00613 whole entry, looked up): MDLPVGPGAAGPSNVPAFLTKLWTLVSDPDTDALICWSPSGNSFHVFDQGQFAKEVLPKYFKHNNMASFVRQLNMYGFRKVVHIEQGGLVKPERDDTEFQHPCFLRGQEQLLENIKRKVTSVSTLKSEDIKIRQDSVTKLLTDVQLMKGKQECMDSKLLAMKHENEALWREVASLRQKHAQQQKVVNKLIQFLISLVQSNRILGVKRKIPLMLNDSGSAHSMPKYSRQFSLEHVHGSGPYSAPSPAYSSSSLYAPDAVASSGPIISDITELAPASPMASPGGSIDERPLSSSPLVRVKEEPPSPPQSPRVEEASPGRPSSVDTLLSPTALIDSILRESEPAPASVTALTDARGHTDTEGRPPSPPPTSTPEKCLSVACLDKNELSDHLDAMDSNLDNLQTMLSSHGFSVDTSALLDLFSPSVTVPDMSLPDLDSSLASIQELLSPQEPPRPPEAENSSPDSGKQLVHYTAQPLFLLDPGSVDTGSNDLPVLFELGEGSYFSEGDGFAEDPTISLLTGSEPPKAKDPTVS
Bile acid receptor (Homo sapiens), sequence (Q96RI1 whole entry, looked up): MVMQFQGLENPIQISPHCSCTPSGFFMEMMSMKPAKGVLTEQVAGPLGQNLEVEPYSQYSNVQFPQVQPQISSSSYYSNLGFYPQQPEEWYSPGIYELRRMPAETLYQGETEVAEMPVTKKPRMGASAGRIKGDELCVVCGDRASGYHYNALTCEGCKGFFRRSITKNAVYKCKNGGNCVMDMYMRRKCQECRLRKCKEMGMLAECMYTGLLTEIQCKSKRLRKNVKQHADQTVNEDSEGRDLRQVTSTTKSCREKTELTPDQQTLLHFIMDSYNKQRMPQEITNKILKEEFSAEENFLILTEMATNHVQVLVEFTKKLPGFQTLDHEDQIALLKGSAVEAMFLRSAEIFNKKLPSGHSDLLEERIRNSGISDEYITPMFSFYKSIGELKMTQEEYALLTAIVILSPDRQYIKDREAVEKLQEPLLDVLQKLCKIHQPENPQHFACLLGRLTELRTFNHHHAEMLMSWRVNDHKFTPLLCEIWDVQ
Hepatocyte nuclear factor 3-beta (Homo sapiens), sequence (Q9Y261 whole entry, looked up): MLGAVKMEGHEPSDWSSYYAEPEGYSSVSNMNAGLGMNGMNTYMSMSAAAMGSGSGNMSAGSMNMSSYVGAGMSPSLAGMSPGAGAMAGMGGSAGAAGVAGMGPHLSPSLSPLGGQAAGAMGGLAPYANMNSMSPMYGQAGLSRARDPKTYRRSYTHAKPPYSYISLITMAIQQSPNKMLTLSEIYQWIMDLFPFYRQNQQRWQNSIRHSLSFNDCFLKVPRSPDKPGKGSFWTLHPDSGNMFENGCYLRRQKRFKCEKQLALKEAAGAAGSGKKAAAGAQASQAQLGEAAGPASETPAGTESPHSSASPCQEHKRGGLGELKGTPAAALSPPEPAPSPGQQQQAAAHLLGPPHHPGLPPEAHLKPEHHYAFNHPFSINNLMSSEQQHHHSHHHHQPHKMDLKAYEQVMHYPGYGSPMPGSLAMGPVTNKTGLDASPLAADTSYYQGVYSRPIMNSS

The AC50 is the midpoint of the concentration-response curve, whichever way the signal moves. Take `CCC[CH2][Sn]([Cl])([Cl])[CH2]CCC`: the compound was called inactive in [1], in assay [3], in assay [5], in assay [6], in assay [9] and in [11]. Besides, the result in assay [12], in [14] and in assay [17] was inactive. Moreover, the concentration at half-maximal activity (AC50) is 1240 nM (active) in assay [2]; 312 nM (active) in assay [4]; 1540 nM (active) in [7]; 1730 nM (active) in [8]; 1990 nM (active) in [10]; 1240 nM (active) in assay [13]. The AC50 in [15] was 818 nM (active); in assay [16], 1240 nM (active); in [18], 1460 nM (active).

For the compound `Fc1cccc(Cl)c1CCl`, the result in [1], in assay [2], in assay [3], in assay [4], in assay [5] and in [6] was inactive. For the same compound, the compound was called inactive in [7], in assay [8], in assay [9], in assay [10], in assay [11] and in assay [13]. Besides, the compound was classed as inactive in [14], in assay [16] and in [17]. For the same compound, the AC50 in assay [15] was 159000 nM (active); in assay [18], 73900 nM (active).

Regarding `CCCCOC(=O)COC(=O)c1ccccc1C(=O)OCCCC`, the compound was classed as inactive in assay [1], in [2], in assay [3], in assay [4], in [5] and in [19]. Further, the call in assay [7], in assay [9], in assay [10], in [12], in [13] and in assay [14] was inactive. In addition, the compound was classed as inactive in [15], in assay [16], in assay [17] and in [18].

Consider `CCOC(=O)c1ccccc1S(=O)(=O)NC(=O)Nc1nc(Cl)cc(OC)n1`, for which the call in assay [1], in assay [2], in assay [3], in assay [4], in assay [5] and in assay [20] was inactive. Moreover, the outcome in assay [6], in assay [7], in [8], in [9], in [10] and in [11] was inactive. In addition, the outcome in assay [12], in assay [13], in assay [14], in [15], in assay [16] and in [17] was inactive. Besides, in [18], the outcome was inactive.
